KCNH2 3.1 inh = inhibitors of human KCNH2 3.1 potassium channel isoform; U2OS KCNH2 3.1, thallium flux FluxOr; active compounds read low; activity change, % (tested at about 1.8 µM); 340,000 tested, 0.95% active; AID 720553;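 active means maximum activity change below -70%; inconclusive means maximum activity change from -70% to -50%; inactive means maximum activity change above -50%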;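 further: thallium influx rate constant from kinetic fluorescence after stimulation buffer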
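We transduce U2OS cells with the mutant 3.1 virus, culture them overnight, load FluxOr with Red40 quencher for 45 min, then add stimulation buffer and read kinetically for 2 min to derive a normalized rate constant.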
KCNH2 WT inh = inhibitors of human wildtype KCNH2 potassium channel; Q12809; U2OS, BacMam KCNH2, thallium flux FluxOr; active compounds read low; activity change, % at 1.84 µM; 340,000 tested, 0.37% active; AID 720551;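 active means maximum activity change below -70%; inconclusive means maximum activity change between -70% and -50%; inactive means maximum activity change above -50%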
Target sequence (Q12809 whole entry, looked up): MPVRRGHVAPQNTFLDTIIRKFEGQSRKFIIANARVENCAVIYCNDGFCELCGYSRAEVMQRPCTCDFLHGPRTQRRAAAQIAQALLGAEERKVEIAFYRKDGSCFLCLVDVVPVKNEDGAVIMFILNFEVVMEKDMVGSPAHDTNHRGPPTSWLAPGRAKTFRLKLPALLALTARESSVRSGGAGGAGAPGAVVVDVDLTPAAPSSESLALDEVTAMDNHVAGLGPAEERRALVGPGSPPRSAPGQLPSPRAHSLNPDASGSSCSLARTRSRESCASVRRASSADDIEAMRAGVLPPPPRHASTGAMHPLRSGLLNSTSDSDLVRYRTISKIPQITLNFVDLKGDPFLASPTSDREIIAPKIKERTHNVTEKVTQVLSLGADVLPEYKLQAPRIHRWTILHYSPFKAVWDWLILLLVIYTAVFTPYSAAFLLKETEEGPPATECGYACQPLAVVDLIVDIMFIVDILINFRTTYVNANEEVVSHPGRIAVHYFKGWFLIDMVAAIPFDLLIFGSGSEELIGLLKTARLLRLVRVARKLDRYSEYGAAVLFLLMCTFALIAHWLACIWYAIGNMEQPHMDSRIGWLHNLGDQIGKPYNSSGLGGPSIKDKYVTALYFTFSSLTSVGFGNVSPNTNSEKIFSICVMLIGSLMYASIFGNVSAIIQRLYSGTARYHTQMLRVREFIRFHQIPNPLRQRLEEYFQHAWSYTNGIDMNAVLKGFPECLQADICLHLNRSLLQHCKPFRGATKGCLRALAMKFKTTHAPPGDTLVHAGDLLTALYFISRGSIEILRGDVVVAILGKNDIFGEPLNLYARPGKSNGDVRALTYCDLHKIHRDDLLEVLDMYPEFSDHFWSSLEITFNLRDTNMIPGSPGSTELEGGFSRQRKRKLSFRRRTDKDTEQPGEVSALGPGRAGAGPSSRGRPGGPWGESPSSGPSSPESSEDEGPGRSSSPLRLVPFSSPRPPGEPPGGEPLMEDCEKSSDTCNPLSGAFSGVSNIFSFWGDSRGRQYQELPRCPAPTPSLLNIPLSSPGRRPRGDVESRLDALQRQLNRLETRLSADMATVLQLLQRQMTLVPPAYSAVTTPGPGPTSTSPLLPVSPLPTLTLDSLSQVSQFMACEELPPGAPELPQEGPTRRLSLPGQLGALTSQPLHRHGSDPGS
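U2OS cells transduced with wild-type KCNH2 virus are loaded with FluxOr dye for 45 min, and thallium flux is measured in kinetic reads before and after stimulation buffer. Rate constants are normalized to DMSO controls.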
Luc counter = blocks Kinase-Glo luciferase, a counter-screen artifact. Q27757. Kinase-Glo luciferase, ATP luminescence, 8 min. Potency, µM (titrated, usually from 38.3 µM), hits mostly inhibitors. 200,000 tested, 0.28% active. AID 1379; active means well fitted inhibition curve with a large enough effect; inconclusive means small, poorly fitted or top-dose-only effect; further: nearly all actives have a fitted effect of over 60% in size
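Compounds were added to a substrate mix at pH 7.2 (50 mM imidazole, 10 uM ATP, within the enzyme's linear range), followed by Kinase-Glo detection reagent; luminescence was measured after 8 minutes at ambient temperature.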
Of the large screens only hits and unclear results are named; the others gave an inactive call. Sampled rows, rich in hits. Any-hit rate of the full collection: about 1.2%.

CCn1nc(C(=O)OCC(=O)NC(C)C)c2ccccc2c1=O	none
Clc1nc(-c2ccccc2)ncc1Oc1ccccc1	none (no result: Luc counter)
CCCCc1nc2c(c3c1C[C@H](C)OC3)CN(S(=O)(=O)c1ccc3c(c1)OCCN3C)CC2	none (no result: KCNH2 3.1 inh, KCNH2 WT inh)
Cc1noc(C)c1S(=O)(=O)N(C)C[C@H]1Oc2ccc(NS(=O)(=O)c3ccccc3)cc2C(=O)N([C@H](C)CO)C[C@@H]1C	none (no result: Luc counter)
COCC(=O)N1CCC2(CC1)CN(C(=O)Nc1ccc(OC)cc1)C2	none (no result: KCNH2 3.1 inh, KCNH2 WT inh)
Cc1cc2nc(SCC(=O)Nc3ccccc3C(=O)O)[nH]c2cc1C	KCNH2 3.1 inh -137.7
Cc1cc(C)c2cc(C#N)c(N3CCCN(S(=O)(=O)c4ccccc4)CC3)nc2c1	KCNH2 3.1 inh -70 (no result: Luc counter)
C=CCn1c2ccccc2c(=O)c2cc(C#Cc3cc(OC)cc(OC)c3)ccc21	KCNH2 3.1 inh -97 (no result: Luc counter)
CCOC(=O)C1CCN(C(=O)COC(=O)CN(C)S(=O)(=O)c2ccc(NC(C)=O)cc2)CC1	none (no result: Luc counter)
O=C(c1cccn2c(=O)c3cc(Cl)ccc3nc12)N1CCN(Cc2ccc3c(c2)OCO3)CC1	KCNH2 3.1 inh -82.8
CCOC(=O)c1oc2ccccc2c1COC(=O)CNC(=O)c1ccccc1F	none (no result: Luc counter)
Cc1ccn2c(NCc3ccc4c(c3)OCO4)c(-c3ccc(O)cc3)nc2c1	KCNH2 3.1 inh -75.1
Cn1c(=O)[nH]c(=O)c2c1nc(SCCN1CCCCC1)n2CCCc1ccccc1	none
COc1ccc(CN(C)CC(=O)Nc2cc(OC)c([N+](=O)[O-])cc2C)c(OC)c1	KCNH2 3.1 inh -70.7
COc1ccc(N2CCN(c3cc(C)c4ccc(O)cc4n3)CC2)cc1	none
CC(=O)Nc1ccc(/C=N/NC(=O)c2cc3cc(C)ccc3nc2C)cc1	none
O=C(O)c1cc(=S)nc[nH]1	none (no result: Luc counter)
COc1ccc2c(C)cc(N3CCN(c4ccc(F)cc4)CC3)nc2c1	KCNH2 3.1 inh -91
Cc1ccc(NC(=O)CNc2cccc(Br)c2)cc1S(=O)(=O)N1CCOCC1	none (no result: Luc counter)
c1ccc(CN2CCN(C(c3ccccc3)c3nnnn3Cc3ccccc3)CC2)cc1 (configuration not stated)	none
OCC1(CCc2ccccc2)CCN(Cc2cc(F)ccc2-n2cccn2)CC1	KCNH2 3.1 inh -99
CS(=O)(=O)N1CCN(C(=O)C2c3ccccc3Oc3ccccc32)CC1	KCNH2 3.1 inh -185.1
CCOc1ccccc1-c1nnc(SCC(=O)NC2CC2)n1CC	none (no result: Luc counter)
COc1ccc(CNCCc2ccc(Cl)cc2)cc1OCc1ccccc1	KCNH2 3.1 inh -71
O=C(Nc1ccc(N=Nc2ccccc2)cc1)c1ccccc1Cl	KCNH2 3.1 inh -97.7
CCN(CC)c1ccc(-c2c(C#N)c(N)nc(OC)c2C#N)cc1	KCNH2 3.1 inh -70.3
NC(=O)CC(NC(=O)c1ccccc1)c1ccc(N2CCN(c3ccccn3)CC2)c([N+](=O)[O-])c1 (configuration not stated)	KCNH2 3.1 inh -130 (no result: Luc counter)
CC1(C)Cc2c(sc3nnn(Cc4ccc(Cl)cc4)c(=O)c23)CO1	none
CC(=O)N[C@@H](CC(=O)N[C@H](CCC(=O)O)C(=O)O)C(=O)O	none (no result: Luc counter)
CCn1c(SCC(=O)Nc2ccc(N3CCOCC3)cc2)nnc1-c1ccncc1	KCNH2 3.1 inh -76 (no result: Luc counter)
COc1cccc(NC(=O)COc2coc(CN3CCc4ccccc4C3)cc2=O)c1	none (no result: Luc counter)
COc1ccc(C(=O)Nc2ccccc2C(N)=O)cc1	Luc counter inconclusive
O=C(c1ccc(Cl)cc1)C1CCN(C(=O)c2ccccc2F)CC1	none (no result: Luc counter)
O=C(COC(=O)C12CC3CC(CC(O)(C3)C1)C2)Nc1cccc(Br)c1	none (no result: Luc counter)
Cc1noc(C)c1NC(=O)Nc1cccc2c1O[C@@H](CN(C)C(=O)Nc1ccc3c(c1)OCO3)[C@@H](C)CN([C@H](C)CO)C2=O	none (no result: Luc counter)
COC(=O)C1=C(C(=O)OC)[C@@H]2N(Cc3ccccc3)c3ccccc3[C@@]23C[C@@H](C(=O)OC)N(S(=O)(=O)c2ccc(C#N)cc2)C3=N1	none (no result: KCNH2 3.1 inh, KCNH2 WT inh)
CN(C)c1ccc(/C=N/NC(=O)c2nnn(-c3nonc3N)c2CN2CCCCCC2)cc1	none (no result: Luc counter)
O=C(NCC(c1ccco1)N1CCCC1)c1cc2ccccc2s1 (configuration not stated)	none (no result: Luc counter)
Cc1ccc(CNC(=O)c2cc3c(=O)n4ccccc4nc3n(Cc3ccco3)c2=N)cc1	none
COc1ccc(CC2(CO)CCN(Cc3cnn(-c4ccccc4)c3)CC2)cc1	KCNH2 3.1 inh -89
O=[N+]([O-])c1ccc(/C=N\NS(=O)(=O)c2ccc(F)cc2)o1	KCNH2 3.1 inh -85 (no result: Luc counter)
COC(=O)c1sccc1NC(=O)Nc1ccccc1C	none (no result: Luc counter)
COc1ccc(CC2(CO)CCN(Cc3cnc(-c4ccccc4C)nc3)CC2)cc1	none
CC(=O)NC(Cc1ccccc1)C(=O)N1CCN(C(=O)c2cccs2)CC1 (configuration not stated)	KCNH2 3.1 inh -94
O=C(c1ccc([N+](=O)[O-])o1)N1CCc2ccccc21	none (no result: Luc counter)
O=C1Nc2ccc3sc4ccccc4c3c2C1=O	none (no result: Luc counter)
Cc1ccccc1NC(=O)CN1CCC(n2nnc3ccccc32)CC1	none
OCC1(Cc2ccccc2)CCCN(Cc2ccc(-c3ccco3)cc2)C1 (configuration not stated)	none
CN(CC1COc2ccccc2O1)C(=O)Cn1cc(C(F)(F)F)ccc1=O (configuration not stated)	none (no result: Luc counter)
OCCNc1nc(N2CCCCC2)nc2ccccc12	none (no result: Luc counter)
COc1ccccc1Nc1nnc(SCC2CCCCO2)s1 (configuration not stated)	Luc counter 8.9µM
Cn1c(=O)c2nc(SCCO)n(C)c2n(C)c1=O	none (no result: Luc counter)
O=C(Nc1ccc(N=Nc2ccccc2)cc1)c1ccc(Cl)cc1Cl	none
COC(=O)c1sccc1NC(=O)Nc1ccccc1F	Luc counter 12.6µM
CCN(CC)S(=O)(=O)c1ccc(OC)c(NS(=O)(=O)Cc2ccccc2)c1	none (no result: Luc counter)
CCC1CCCCN1C(=O)CSc1nnc(CNC(=O)c2c(F)cccc2Cl)o1 (configuration not stated)	none (no result: Luc counter)
CSc1nsc(SC)c1-c1ccc(Cl)cc1	none (no result: Luc counter)
C#CCNC(=O)c1ccc(OCc2ccccc2)cc1Cl	none

Bioassay records as filed in PubChem BioAssay.
